# Laboratory results reported in article PMC5540273 (PLoS ONE, 2017).
# Where “and” joins values, the source holds several entries; their conditions need not be identical. Equal entries are not always repeated. Where two headings read alike, the source gives them in different places.
# Key:
# MEK2 = system: T1, MEK2; conditions: concentration: 1 μM, replicates: in singlicate; n = 1
# T1 construct: gene MAP2K2
# MEK3 = system: T2, MEK3; conditions: concentration: 1 μM, replicates: in singlicate; n = 1
# T2 construct: gene MAP2K3
# MEK4 = system: T3, MEK4; conditions: n = 1
# T3 construct: gene MAP2K4
# MEK5 = system: T4, MEK5; conditions: n = 1
# T4 construct: gene MAP2K5
# MEK6 = system: T5, MEK6; conditions: concentration: 1 μM, replicates: in singlicate; n = 1
# T5 construct: gene MAP2K6
# MELK = conditions: n = 1
# MERTK = conditions: n = 1
# MET = conditions: concentration: 1 μM, replicates: in singlicate; n = 1
# MINK = system: T6, MINK; conditions: concentration: 1 μM, replicates: in singlicate; n = 1
# T6 construct: gene MINK1
# MKK7 = conditions: concentration: 1 μM, replicates: in singlicate; n = 1
# MKNK1 = conditions: concentration: 1 μM, replicates: in singlicate; n = 1
# MKNK2 = conditions: n = 1
# MLCK = system: T7, MLCK; conditions: n = 1
# T7 construct: gene MYLK3
# MLK1 = system: T8, MLK1; conditions: concentration: 1 μM, replicates: in singlicate; n = 1
# T8 construct: gene MAP3K9
# MLK2 = conditions: concentration: 1 μM, replicates: in singlicate; n = 1
# MLK3 = conditions: n = 1
# MRCKA = conditions: n = 1
# MRCKB = system: T9, MRCKB; conditions: n = 1
# T9 construct: gene CDC42BPB
# MST1R = conditions: n = 1
# MST1 = system: T10, MST1; conditions: n = 1
# T10 construct: gene STK4
# [1] = concentration: 1 μM, replicates: in singlicate
# [2] = concentration: 1 μM,replicates: in singlicate, 1 µM
# 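Note: KINOMEscan kinase panel screen.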
compound,measurement,setting,value
O=C(Nc1n[nH]c2nc(-c3nccs3)c(Br)cc12)C1CCCC1 [SB-742609],%Inh,MEK2,0%
same,%Inh,MEK3,0%
same,%Inh,MEK4; [1],30%
same,%Inh,MEK5; [1],39%
same,%Inh,MEK6,0%
same,%Inh,MELK; [1],0%
same,%Inh,MERTK; [1],44%
same,%Inh,MET,5%
same,%Inh,MINK,0%
same,%Inh,MKK7,0%
same,%Inh,MKNK1,31%
same,%Inh,MKNK2; [1],31%
same,%Inh,MLCK; [1],39%
same,%Inh,MLK1,9%
same,%Inh,MLK2,12%
same,%Inh,MLK3; [1],0%
same,%Inh,MRCKA; [1],0%
same,%Inh,MRCKB; [1],0%
same,%Inh,MST1R; [1],27%
same,%Inh,MST1; [1],3%
COc1cc2ncnc(Nc3ccc4nc(-c5ccccc5)[nH]c4c3)c2cc1OC.Cl [GW282450],%Inh,MEK2,0%
same,%Inh,MEK3,3%
same,%Inh,MEK4; [1],21%
same,%Inh,MEK5; [1],90%
same,%Inh,MEK6,0%
same,%Inh,MELK; [1],7%
same,%Inh,MERTK; [1],0%
same,%Inh,MET,0%
same,%Inh,MINK,1%
same,%Inh,MKK7,0%
same,%Inh,MKNK1,2%
same,%Inh,MKNK2; [1],2%
same,%Inh,MLCK; [1],0%
same,%Inh,MLK1,0%
same,%Inh,MLK2,0%
same,%Inh,MLK3; [1],33%
same,%Inh,MRCKA; [1],14%
same,%Inh,MRCKB; [1],14%
same,%Inh,MST1R; [1],26%
same,%Inh,MST1; [1],0%
Cc1cccc(-c2nc(Nc3cccc(C(N)=O)c3)c3ccccc3n2)n1 [GW876019],%Inh,MEK2,27%
same,%Inh,MEK3,14%
same,%Inh,MEK4; [1],0%
same,%Inh,MEK5; [1],20%
same,%Inh,MEK6,0%
same,%Inh,MELK; [1],24%
same,%Inh,MERTK; [1],11%
same,%Inh,MET,19%
same,%Inh,MINK,5%
same,%Inh,MKK7,0%
same,%Inh,MKNK1,0%
same,%Inh,MKNK2; [1],0%
same,%Inh,MLCK; [1],0%
same,%Inh,MLK1,4%
same,%Inh,MLK2,0%
same,%Inh,MLK3; [1],0%
same,%Inh,MRCKA; [1],38%
same,%Inh,MRCKB; [1],32%
same,%Inh,MST1R; [1],0%
same,%Inh,MST1; [1],31%
COc1cccc(NC(=O)NC2CCN(c3ccnc(Nc4ccc(F)cc4)n3)C2)c1 (centres unmarked) [GSK1379721],%Inh,MEK2,22%
same,%Inh,MEK3,0%
same,%Inh,MEK4; [1],26%
same,%Inh,MEK5; [1],86%
same,%Inh,MEK6,0%
same,%Inh,MELK; [1],8%
same,%Inh,MERTK; [1],14%
same,%Inh,MET,0%
same,%Inh,MINK,0%
same,%Inh,MKK7,0%
same,%Inh,MKNK1,23%
same,%Inh,MKNK2; [1],0%
same,%Inh,MLCK; [1],0%
same,%Inh,MLK1,0%
same,%Inh,MLK2,0%
same,%Inh,MLK3; [1],0%
same,%Inh,MRCKA; [1],6%
same,%Inh,MRCKB; [1],0%
same,%Inh,MST1R; [1],28%
same,%Inh,MST1; [1],0%
CSc1nn2c(=O)cc(N3CCOCC3)nc2n1Cc1cccc(C(F)(F)F)c1C [GSK2363608],%Inh,MEK2,0%
same,%Inh,MEK3,0%
same,%Inh,MEK4; [2],17% and 30%
same,%Inh,MEK5; [2],12% and 0%
same,%Inh,MEK6,0%
same,%Inh,MELK; [2],6% and 0%
same,%Inh,MERTK; [2],0% and 18%
same,%Inh,MET,0%
same,%Inh,MINK,0%
same,%Inh,MKK7,0%
same,%Inh,MKNK1,0%
same,%Inh,MKNK2; [2],11% and 6%
same,%Inh,MLCK; [2],0% and 11%
same,%Inh,MLK1,0%
same,%Inh,MLK2,0%
same,%Inh,MLK3; [2],17% and 0%
same,%Inh,MRCKA; [2],23% and 17%
same,%Inh,MRCKB; [2],0% and 5%
same,%Inh,MST1R; [2],35% and 48%
same,%Inh,MST1; [2],11% and 0%
Cc1nnc(-c2ccc3occ(-c4ccc(S(C)=O)cc4)c3c2)[nH]1 (centres unmarked),%Inh,MEK2,1%
same,%Inh,MEK3,19%
same,%Inh,MEK4; [1],37%
same,%Inh,MEK5; [1],42%
same,%Inh,MEK6,0%
same,%Inh,MELK; [1],0%
same,%Inh,MERTK; [1],13%
same,%Inh,MET,5%
same,%Inh,MINK,17%
same,%Inh,MKK7,18%
same,%Inh,MKNK1,9%
same,%Inh,MKNK2; [1],49%
same,%Inh,MLCK; [1],8%
same,%Inh,MLK1,6%
same,%Inh,MLK2,3%
same,%Inh,MLK3; [1],4%
same,%Inh,MRCKA; [1],1%
same,%Inh,MRCKB; [1],0%
same,%Inh,MST1R; [1],0%
same,%Inh,MST1; [1],0%
COc1ccc(C2=C(Nc3cccc(C(=O)O)c3)C(=O)NC2=O)cc1 [SB-390765],%Inh,MEK2,15%
same,%Inh,MEK3,15%
same,%Inh,MEK4; [1],7%
same,%Inh,MEK5; [1],40%
same,%Inh,MEK6,0%
same,%Inh,MELK; [1],11%
same,%Inh,MERTK; [1],11%
same,%Inh,MET,0%
same,%Inh,MINK,8%
same,%Inh,MKK7,8%
same,%Inh,MKNK1,0%
same,%Inh,MKNK2; [1],43%
same,%Inh,MLCK; [1],27%
same,%Inh,MLK1,0%
same,%Inh,MLK2,0%
same,%Inh,MLK3; [1],27%
same,%Inh,MRCKA; [1],0%
same,%Inh,MRCKB; [1],8%
same,%Inh,MST1R; [1],24%
same,%Inh,MST1; [1],0%
Cc1cc(NCC(c2ccccc2)c2ccccc2)nc(NCc2ccc(C(F)(F)F)cc2)n1 [GW497681],%Inh,MEK2,0%
same,%Inh,MEK3,0%
same,%Inh,MEK4; [1],10%
same,%Inh,MEK5; [1],1%
same,%Inh,MEK6,0%
same,%Inh,MELK; [1],0%
same,%Inh,MERTK; [1],7%
same,%Inh,MET,13%
same,%Inh,MINK,0%
same,%Inh,MKK7,0%
same,%Inh,MKNK1,0%
same,%Inh,MKNK2; [1],0%
same,%Inh,MLCK; [1],3%
same,%Inh,MLK1,0%
same,%Inh,MLK2,0%
same,%Inh,MLK3; [1],0%
same,%Inh,MRCKA; [1],3%
same,%Inh,MRCKB; [1],0%
same,%Inh,MST1R; [1],10%
same,%Inh,MST1; [1],0%
Cn1ccc2ncnc(Oc3cccc(C(=O)Nc4ccccc4)c3)c21,%Inh,MEK2,23%
same,%Inh,MEK3,19%
same,%Inh,MEK4; [1],30%
same,%Inh,MEK5; [1],14%
same,%Inh,MEK6,0%
same,%Inh,MELK; [1],9%
same,%Inh,MERTK; [1],0%
same,%Inh,MET,8%
same,%Inh,MINK,12%
same,%Inh,MKK7,21%
same,%Inh,MKNK1,12%
same,%Inh,MKNK2; [1],11%
same,%Inh,MLCK; [1],13%
same,%Inh,MLK1,0%
same,%Inh,MLK2,6%
same,%Inh,MLK3; [1],12%
same,%Inh,MRCKA; [1],1%
same,%Inh,MRCKB; [1],15%
same,%Inh,MST1R; [1],11%
same,%Inh,MST1; [1],0%
CS(=O)(=O)c1ccc(-c2c(-c3ncn[nH]3)sc(N3CCOCC3)c2C#N)cc1,%Inh,MEK2,0%
same,%Inh,MEK3,0%
same,%Inh,MEK4; [1],0%
same,%Inh,MEK5; [1],16%
same,%Inh,MEK6,0%
same,%Inh,MELK; [1],5%
same,%Inh,MERTK; [1],0%
same,%Inh,MET,0%
same,%Inh,MINK,21%
same,%Inh,MKK7,10%
same,%Inh,MKNK1,0%
same,%Inh,MKNK2; [1],0%
same,%Inh,MLCK; [1],13%
same,%Inh,MLK1,0%
same,%Inh,MLK2,51%
same,%Inh,MLK3; [1],15%
same,%Inh,MRCKA; [1],0%
same,%Inh,MRCKB; [1],16%
same,%Inh,MST1R; [1],29%
same,%Inh,MST1; [1],24%
